# In PubChem BioAssay AID1259420 (Broad Institute, 2018):
# Among all 1,000 compounds or so, about 250 (25%) were called active. Another 31% or so got no clear call; they are omitted. The rule behind the calls is not given here. These entries were drawn from the full list. Measured potencies and affinities stand elsewhere.
# Assay: T. gondii intracellular growth, IFN-gamma absent, dose response, cell-based (AID 1259420);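 note: host cells were HeLa; final incubation lasted 72 hours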
# Settings: Toxoplasma gondii growth in host cells, no IFN-gamma
smiles,measurement,setting,value
CCn1cc(NC(=O)c2cccc(CN3C[C@@H](C)O[C@@H](C)C3)c2)nn1,max activity,at 19.5 µM unless noted,-7.36% [at 0.3 µM] (inactive)
CN(C)C(=O)c1ccc2nnc3ncn(Cc4ccccc4)c3c2c1,max activity,at 19.5 µM unless noted,9.7% [at 2.6 µM] (inactive)
CS(=O)(=O)N1CC(=O)N2[C@H](CO)[C@@H](c3ccc(C#Cc4ccc(F)cc4)cc3)[C@H]2C1,max activity,at 19.5 µM unless noted,15.4% (inactive)
CS(=O)(=O)N1CC(=O)N2[C@H](C1)[C@@H](c1ccc(C#Cc3ccc(F)cc3)cc1)[C@@H]2CO,max activity,at 19.5 µM unless noted,5.83% [at 2.6 µM] (inactive)
O=C(Cc1ccccn1)N1CC(=O)N2[C@H](C1)[C@H](c1ccc(C#CCC3CCCC3)cc1)[C@@H]2CO,max activity,at 19.5 µM unless noted,12.6% (inactive)
O=C(c1ccc(F)cc1)N1CC(=O)N2[C@H](CO)[C@@H](c3ccc(C#CCC4CCCC4)cc3)[C@@H]2C1,max activity,at 19.5 µM unless noted,23.3% (inactive)
O=C(Cc1ccccn1)N1CC(=O)N2[C@H](CO)[C@@H](c3ccc(C#CCC4CCCC4)cc3)[C@@H]2C1,max activity,at 19.5 µM unless noted,18.5% (inactive)
O=C(Cc1ccccn1)N1CC(=O)N2[C@H](CO)[C@@H](c3ccc(C#CCC4CCCC4)cc3)[C@H]2C1,max activity,at 19.5 µM unless noted,20.5% (inactive)
CS(=O)(=O)N1CCOC2C(COc3ncccn3)CCC21 (stereo unspecified),max activity,at 19.5 µM unless noted,-15% [at 0.3 µM] (inactive)
CCOC(=O)c1c(C)[nH]c(-c2ccccc2)c1-c1ccccc1,max activity,at 19.5 µM unless noted,4.75% [at 10 µM] (inactive)
O=C(O)c1ccc(C2C(=O)NNCC2N2CCCC2)s1 (stereo unspecified),max activity,at 0.16 µM,8.24% (inactive)
same,max activity,at 19.5 µM,10.9% (inactive)
Fc1cccnc1OC1COC2(CCN(Cc3ccsc3)CC2)C1 (stereo unspecified),max activity,at 19.5 µM unless noted,18.6% (inactive)
C[C@@H](N)C1CCC(C(=O)Nc2ccncc2)CC1 (stereo partly specified),max activity,at 19.5 µM unless noted,-12.3% [at 0.08 µM] (inactive)
Cc1cccc(-n2ncc3c(NC4CCCCCCCCCCC4)ncnc32)c1,max activity,at 19.5 µM unless noted,8.82% [at 10 µM] (inactive)
COc1ccc(C#Cc2ccc([C@@H]3[C@H]4CN(C(=O)NC(C)C)CC(=O)N4[C@H]3CO)cc2)cc1,max activity,at 19.5 µM unless noted,9.38% [at 0.6 µM] (inactive)
COc1ccc(C#Cc2ccc([C@@H]3[C@H](CO)N4C(=O)CN(C(=O)NC(C)C)C[C@@H]34)cc2)cc1,max activity,at 5 µM,-8.81% (inactive)
same,max activity,at 19.5 µM,-6.49% (inactive)
COc1cccc(NC(=O)N2CC(=O)N3[C@H](C2)[C@H](c2ccc(C#CCC4CCCC4)cc2)[C@@H]3CO)c1,max activity,at 19.5 µM unless noted,38.8% [at 21 µM] (inactive)
COc1cccc(NC(=O)N2CC(=O)N3[C@@H](CO)[C@@H](c4ccc(C#CCC5CCCC5)cc4)[C@@H]3C2)c1,max activity,at 19.5 µM unless noted,9.07% [at 21 µM] (inactive)
COc1ccc(C#Cc2ccc([C@H]3[C@H]4CN(C(=O)NC(C)C)CC(=O)N4[C@H]3CO)cc2)cc1,max activity,at 19.5 µM unless noted,13% [at 10 µM] (inactive)
O=C1NCC(=O)N2CCN(C(=O)Nc3cc(Cl)cc(Cl)c3)CC12 (stereo unspecified),max activity,at 19.5 µM unless noted,17.6% [at 2.6 µM] (inactive)
CC(=O)N1Cc2ncn(CC3CC3)c2C(COCC2CCOCC2)C1 (stereo unspecified),max activity,at 19.5 µM unless noted,-7.3% [at 0.16 µM] (inactive)
C=CCN1CCC2(CC1)CC(NCc1ccc(C)s1)c1ccccc1O2 (stereo unspecified),max activity,at 19.5 µM unless noted,5.11% [at 0.3 µM] (inactive)
CCCNC(=O)N1CC(=O)N2[C@@H](CO)[C@H](c3ccc(C#Cc4cccc(OC)c4)cc3)[C@@H]2C1,max activity,at 19.5 µM unless noted,15.9% (inactive)
CCCNC(=O)N1CC(=O)N2[C@H](C1)[C@@H](c1ccc(C#Cc3cccc(OC)c3)cc1)[C@@H]2CO,max activity,at 19.5 µM unless noted,8.44% [at 2.35 µM] (inactive)
COc1ccc(C#Cc2ccc([C@H]3[C@@H](CO)N4C(=O)CN(C(=O)NC(C)C)C[C@@H]34)cc2)cc1,max activity,at 19.5 µM unless noted,22.6% (inactive)
C/C=C/c1ccc([C@H]2[C@H]3CN(C(=O)Nc4cccc(OC)c4)CC(=O)N3[C@H]2CO)cc1,max activity,at 19.5 µM unless noted,-14.5% [at 2.6 µM] (inactive)
OC1(c2cccc(C(F)(F)F)c2)CCN(Cc2ccc3[nH]ccc3c2)CC1,max activity,at 19.5 µM unless noted,6.52% [at 0.16 µM] (inactive)
O=C(Cc1cccnc1)N1CC(=O)N2[C@H](CO)[C@@H](c3ccc(C#CC4CCCCC4)cc3)[C@@H]2C1,max activity,at 0.6 µM,-7.69% (inactive)
same,max activity,at 19.5 µM,16.4% (inactive)
Cc1cc(C(=O)N2CCC(c3cc4c(ncn4C)c(NCC4CC4)n3)CC2)ccc1Cl,max activity,at 19.5 µM unless noted,13.8% (inactive)
O=S(=O)(c1ccc(F)cc1)N1CCCCN2[C@H](C1)[C@H](c1ccc(-c3cncnc3)cc1)[C@@H]2CO,max activity,at 19.5 µM unless noted,22.3% (inactive)
Cc1ccccc1S(=O)(=O)N1CCCCN2[C@H](C1)[C@@H](c1ccc(C#CCN(C)C)cc1)[C@@H]2CO,max activity,at 19.5 µM unless noted,-29.9% [at 10 µM] (inactive)
Cc1ccccc1S(=O)(=O)N1CCCCN2[C@@H](CO)[C@@H](c3ccc(C#CCN(C)C)cc3)[C@@H]2C1,max activity,at 19.5 µM unless noted,48.3% (inactive)
Cc1ccccc1-c1ccc([C@H]2[C@H]3CN(S(=O)(=O)Cc4ccccc4)CCCCN3[C@H]2CO)cc1,max activity,at 19.5 µM unless noted,24.5% (inactive)
COc1cccc(-c2ccc([C@H]3[C@H](CO)N4C(=O)CN(C(=O)c5cccnc5)C[C@@H]34)cc2)c1,max activity,at 19.5 µM unless noted,-9.74% [at 1.2 µM] (inactive)
O=C(C1CCOCC1)N1CC(=O)N2[C@@H](CO)[C@H](c3ccc(/C=C/c4ccccc4)cc3)[C@@H]2C1,max activity,at 19.5 µM unless noted,7.51% [at 5 µM] (inactive)
CC(=O)N1CCC(N(C)Cc2cc(C(C)(C)C)n[nH]2)CC1,max activity,at 19.5 µM unless noted,-9.85% (inactive)
COCC(=O)N1CCC2(CC1)CC1(CCN(CC(C)C)CC1)C(=O)N2C,max activity,at 19.5 µM unless noted,-12.4% [at 10 µM] (inactive)
COc1cccc(S(=O)(=O)N2CC[C@@H]3[C@H]2c2cc(C#Cc4cccnc4)ccc2N[C@@H]3CO)c1,max activity,at 19.5 µM unless noted,17.4% (inactive)
O=S(=O)(c1ccccc1F)N1CC[C@@H]2[C@H](CO)Nc3ccc(C4=CCCCC4)cc3[C@@H]21,max activity,at 19.5 µM unless noted,-15.7% [at 5 µM] (inactive)
CNC(=O)NCC1CCC2(CCN(Cc3ccccc3)CC2)CO1 (stereo unspecified),max activity,at 19.5 µM unless noted,-9.71% [at 2.6 µM] (inactive)
OC[C@H]1[C@H](c2ccc(-c3cccc(F)c3)cc2)[C@H]2CN(Cc3cncnc3)CCCCN21,max activity,at 19.5 µM unless noted,16.3% (inactive)
N#Cc1c(N2C[C@@H]3NCCO[C@H]3C2)c(F)cc2c(=O)c(C(=O)O)cn(C3CC3)c12,max activity,at 19.5 µM unless noted,9.32% [at 1.2 µM] (inactive)
Cc1ccc(N2CCC[C@]3(C(=O)O)CN(CCN(C)C)C[C@H]3C2)nn1,max activity,at 19.5 µM unless noted,-23.7% [at 5 µM] (inactive)
